# Experiments:
# Assay in all cases: DAPPL (digital affinity profiling via proximity ligation, sequencing); 10 mM Tris-HCl pH 7.5, 50 mM NaCl, 1 mM DTT, 4% glycerol, room temperature, 30 min; GST-TFs on glutathione beads, 16-mer random dsDNA library, 0.1% formaldehyde crosslink after washing; high values mean tight binding
# FEV = target: T1, FEV (Homo sapiens, UniProt Q99581 1-238); conditions: protein: recombinant; tags: N-terminal GST; dsDNA, one strand shown
# T1 sequence: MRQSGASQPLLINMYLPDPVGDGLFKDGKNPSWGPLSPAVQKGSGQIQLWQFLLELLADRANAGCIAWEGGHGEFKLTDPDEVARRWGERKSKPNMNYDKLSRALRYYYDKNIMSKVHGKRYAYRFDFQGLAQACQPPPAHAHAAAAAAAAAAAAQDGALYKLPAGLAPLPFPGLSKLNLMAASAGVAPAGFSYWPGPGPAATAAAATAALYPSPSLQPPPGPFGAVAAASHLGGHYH
# Procedure, shortened: (§1)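 In yeast, human transcription factors were expressed with a GST fusion, then pulled down on glutathione beads and given DNA barcodes. Pooled with a tag-only sample, they were exposed to 200 nmole of a 16-mer random double-stranded DNA library (Tris/NaCl/DTT/glycerol buffer, room temperature, 30 min), washed, crosslinked with 0.1% formaldehyde, proximity-ligated using BsaI/T4 ligase for 1 h at 37 °C, PCR-amplified and read on an Illumina NextSeq500. Each hexamer's frequency of reads for a factor, divided by the matching frequency for the tag-only sample, gives the binding signal.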
# ETV5 = ETV5 (Homo sapiens, UniProt P41161 1-510); conditions: protein: recombinant; tags: N-terminal GST; dsDNA, one strand shown
# Procedure, shortened: as §1
# HSF1 = HSF1 (Homo sapiens, UniProt Q00613 1-529); conditions: protein: recombinant; tags: N-terminal GST; chain copies: 3; dsDNA, one strand shown
# Procedure, shortened: as §1
# SPIC = target: T2, SPIC (Homo sapiens, UniProt Q8N5J4 1-248); conditions: protein: recombinant; tags: N-terminal GST; dsDNA, one strand shown
# T2 sequence: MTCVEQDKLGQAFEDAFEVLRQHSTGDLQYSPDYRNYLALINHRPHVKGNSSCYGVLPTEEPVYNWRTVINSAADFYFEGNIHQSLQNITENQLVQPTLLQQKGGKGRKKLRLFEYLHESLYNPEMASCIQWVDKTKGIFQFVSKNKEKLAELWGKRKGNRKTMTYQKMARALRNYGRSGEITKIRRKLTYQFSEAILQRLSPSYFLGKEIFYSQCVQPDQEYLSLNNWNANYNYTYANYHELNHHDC
# Procedure, shortened: as §1
# ELF4 = ELF4 (Homo sapiens, UniProt Q99607 1-663); conditions: protein: recombinant; tags: N-terminal GST; dsDNA, one strand shown
# Procedure, shortened: as §1
# ELK4 = target: T3, ELK4 (Homo sapiens, UniProt P28324-2 1-405); conditions: protein: recombinant; tags: N-terminal GST; dsDNA, one strand shown
# T3 sequence: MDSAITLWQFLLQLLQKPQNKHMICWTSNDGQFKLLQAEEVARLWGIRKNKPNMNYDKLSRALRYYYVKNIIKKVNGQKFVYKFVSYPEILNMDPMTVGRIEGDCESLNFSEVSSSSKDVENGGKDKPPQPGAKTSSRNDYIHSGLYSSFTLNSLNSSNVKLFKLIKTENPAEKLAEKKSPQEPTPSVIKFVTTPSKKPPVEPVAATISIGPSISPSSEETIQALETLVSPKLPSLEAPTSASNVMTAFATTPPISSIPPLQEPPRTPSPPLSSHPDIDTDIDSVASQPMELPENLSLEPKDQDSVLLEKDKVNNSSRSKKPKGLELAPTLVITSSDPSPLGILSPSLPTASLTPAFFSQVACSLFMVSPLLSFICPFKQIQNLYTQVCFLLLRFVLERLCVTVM
# Procedure, shortened: as §1
# ETV2 = target: T4, ETV2 (Homo sapiens, UniProt O00321 1-342); conditions: protein: recombinant; tags: N-terminal GST; dsDNA, one strand shown
# T4 sequence: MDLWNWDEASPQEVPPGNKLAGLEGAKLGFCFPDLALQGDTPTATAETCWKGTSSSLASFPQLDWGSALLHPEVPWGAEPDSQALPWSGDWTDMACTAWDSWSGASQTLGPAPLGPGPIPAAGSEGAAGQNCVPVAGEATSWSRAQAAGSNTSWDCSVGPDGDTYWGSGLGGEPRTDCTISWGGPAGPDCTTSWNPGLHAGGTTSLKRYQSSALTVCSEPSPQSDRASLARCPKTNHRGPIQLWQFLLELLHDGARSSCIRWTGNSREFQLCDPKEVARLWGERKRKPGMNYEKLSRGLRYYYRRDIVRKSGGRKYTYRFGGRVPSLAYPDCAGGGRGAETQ
# Procedure, shortened: as §1
# ELF3 = target: T5, ELF3 (Homo sapiens, UniProt P78545 1-371); conditions: protein: recombinant; tags: N-terminal GST; dsDNA, one strand shown
# T5 sequence: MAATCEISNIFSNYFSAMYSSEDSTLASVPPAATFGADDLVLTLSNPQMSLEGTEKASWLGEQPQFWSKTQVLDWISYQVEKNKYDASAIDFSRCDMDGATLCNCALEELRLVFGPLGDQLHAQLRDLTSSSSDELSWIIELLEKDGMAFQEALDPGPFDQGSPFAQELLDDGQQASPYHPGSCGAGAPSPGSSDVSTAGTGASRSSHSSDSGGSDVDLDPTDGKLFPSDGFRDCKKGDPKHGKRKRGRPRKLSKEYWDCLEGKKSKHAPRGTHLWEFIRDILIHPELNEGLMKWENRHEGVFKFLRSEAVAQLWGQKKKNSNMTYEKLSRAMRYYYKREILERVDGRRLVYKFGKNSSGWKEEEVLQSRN
# Procedure, shortened: as §1
# CRX = CRX (Homo sapiens, UniProt O43186 1-299); conditions: protein: recombinant; tags: N-terminal GST; dsDNA, one strand shown
# Procedure, shortened: as §1
# HSF1, sequence (Q00613 whole entry): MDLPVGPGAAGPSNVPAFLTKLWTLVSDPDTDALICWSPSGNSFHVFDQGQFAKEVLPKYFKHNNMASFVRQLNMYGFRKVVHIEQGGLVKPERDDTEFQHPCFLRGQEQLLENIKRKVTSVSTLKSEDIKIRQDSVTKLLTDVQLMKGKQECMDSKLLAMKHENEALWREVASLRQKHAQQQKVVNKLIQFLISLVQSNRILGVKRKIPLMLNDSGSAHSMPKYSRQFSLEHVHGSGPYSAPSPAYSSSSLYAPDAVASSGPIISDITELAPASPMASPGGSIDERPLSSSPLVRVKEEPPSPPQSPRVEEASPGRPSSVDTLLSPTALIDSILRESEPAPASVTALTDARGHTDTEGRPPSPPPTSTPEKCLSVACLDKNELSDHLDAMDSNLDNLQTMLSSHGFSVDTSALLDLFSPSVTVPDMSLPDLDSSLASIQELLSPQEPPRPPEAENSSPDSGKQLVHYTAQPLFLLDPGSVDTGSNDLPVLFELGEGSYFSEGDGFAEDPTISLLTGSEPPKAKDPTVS
# ELF4, sequence (Q99607 whole entry): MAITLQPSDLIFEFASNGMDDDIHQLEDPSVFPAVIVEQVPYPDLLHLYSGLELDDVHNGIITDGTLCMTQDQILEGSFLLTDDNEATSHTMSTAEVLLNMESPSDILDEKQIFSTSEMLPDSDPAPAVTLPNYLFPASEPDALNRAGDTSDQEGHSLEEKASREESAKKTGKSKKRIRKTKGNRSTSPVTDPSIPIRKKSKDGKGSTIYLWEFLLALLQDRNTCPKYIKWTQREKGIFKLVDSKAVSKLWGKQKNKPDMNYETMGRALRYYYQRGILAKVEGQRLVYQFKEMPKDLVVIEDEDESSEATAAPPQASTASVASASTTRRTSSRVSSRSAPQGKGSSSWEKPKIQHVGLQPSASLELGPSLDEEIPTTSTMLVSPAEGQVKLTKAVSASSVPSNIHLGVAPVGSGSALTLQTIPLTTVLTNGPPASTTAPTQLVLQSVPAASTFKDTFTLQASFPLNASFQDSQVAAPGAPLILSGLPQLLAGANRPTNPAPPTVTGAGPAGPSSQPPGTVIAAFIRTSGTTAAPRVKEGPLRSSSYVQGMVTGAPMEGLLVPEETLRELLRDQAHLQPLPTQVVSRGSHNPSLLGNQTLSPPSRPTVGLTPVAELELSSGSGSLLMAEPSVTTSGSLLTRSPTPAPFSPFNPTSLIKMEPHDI
# ETV5, sequence (P41161 whole entry): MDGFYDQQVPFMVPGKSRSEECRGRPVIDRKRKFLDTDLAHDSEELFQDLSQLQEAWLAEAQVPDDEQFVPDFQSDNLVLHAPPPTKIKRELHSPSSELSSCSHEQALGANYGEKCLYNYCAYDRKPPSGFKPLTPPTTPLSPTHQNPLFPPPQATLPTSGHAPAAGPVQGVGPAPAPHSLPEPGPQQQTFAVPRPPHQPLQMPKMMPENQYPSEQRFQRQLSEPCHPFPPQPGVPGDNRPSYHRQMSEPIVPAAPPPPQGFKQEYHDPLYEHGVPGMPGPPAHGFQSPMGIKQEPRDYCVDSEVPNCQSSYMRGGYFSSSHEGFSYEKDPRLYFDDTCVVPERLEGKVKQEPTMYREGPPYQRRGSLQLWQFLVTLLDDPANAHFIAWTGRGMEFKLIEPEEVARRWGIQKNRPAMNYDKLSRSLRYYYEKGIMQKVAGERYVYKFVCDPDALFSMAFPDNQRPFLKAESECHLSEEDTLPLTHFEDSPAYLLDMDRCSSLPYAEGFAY
# CRX, sequence (O43186 whole entry): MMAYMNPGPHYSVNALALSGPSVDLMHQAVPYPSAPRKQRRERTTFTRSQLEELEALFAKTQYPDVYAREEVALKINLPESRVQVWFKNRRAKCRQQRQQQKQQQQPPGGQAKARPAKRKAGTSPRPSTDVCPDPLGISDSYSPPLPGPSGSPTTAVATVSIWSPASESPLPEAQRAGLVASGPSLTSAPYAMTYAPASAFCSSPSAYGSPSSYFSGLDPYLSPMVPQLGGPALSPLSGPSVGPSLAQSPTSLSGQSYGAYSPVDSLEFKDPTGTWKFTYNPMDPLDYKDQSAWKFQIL
sequence,measurement,setting,value
CCCCTT,binding signal,FEV,"1.57 fold enrichment (6-mer frequency, TF over GST control)"
same,binding signal,ETV5,"1.62 fold enrichment (6-mer frequency, TF over GST control)"
same,binding signal,HSF1,"1.37 fold enrichment (6-mer frequency, TF over GST control)"
same,binding signal,SPIC,"1.56 fold enrichment (6-mer frequency, TF over GST control)"
same,binding signal,ELF4,"1.63 fold enrichment (6-mer frequency, TF over GST control)"
same,binding signal,ELK4,"1.53 fold enrichment (6-mer frequency, TF over GST control)"
same,binding signal,ETV2,"1.35 fold enrichment (6-mer frequency, TF over GST control)"
same,binding signal,ELF3,"1.6 fold enrichment (6-mer frequency, TF over GST control)"
same,binding signal,CRX,"1.41 fold enrichment (6-mer frequency, TF over GST control)"

# From paper PMC7862700, “An all-to-all approach to the identification of sequence-specific readers for epigenetic DNA modifications on cytosine”
